# Source: PubChem BioAssay (NCI)
# Values joined by “and” are separate entries in the source; they are usually repeats but may differ in a detail not shown here. Equal values may be shown once. The panel holds about 83,000 compounds, 20% with a hit somewhere; the sample as a whole holds those more often.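 How to read the values: 0–100, growth inhibition (40 = 60% inhibited); 0, no net growth; -100 to 0, cell death (-40 = 40% of starting cells died; -100 = all dead).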 Unmarked numbers belong to inactive results. Active and inactive are the calls of the source. How the source made its calls: active means growth percent below 10; inactive means the rest.
# Tested on: HL-60(TB) leukemia
# Experiment: NCI-60 one-dose screen, 48 h (100 = growth as untreated, 0 = no growth, -100 = all killed)
# Settings: 10 µM unless noted
row,Structure (SMILES),growth
1,NC(=O)C1CC2C=CC1C2 (stereo not given),108% and 106%
2,NC1=NC(=O)C(c2ccccc2)(c2ccccc2)S1,97.9%
3,COc1ccc(-c2cnc(N)nc2-c2ccc(OC)cc2O)cc1,79%
4,CCN1C(=S)N(c2ccccc2)C2NC(=S)N(/N=C/C=C/c3ccccc3OC)C21 (stereo not given),-52.9% (active)
5,COC(=O)/C=C/C(=O)NC(N)=O,97.4%
6,Oc1ccc(Cl)cc1Cc1cc(Cl)ccc1O,33.8%
7,CCc1cnn2c(NCc3ccc[n+]([O-])c3)cc(N3CCCC[C@H]3CCO)nc12,-43.2% (active)
8,COC(=O)CCCNc1c(-c2c(O)c(O)cc3c(O)c(-c4c(C)cc5c(-c6nc7ccccn7c6NCCCC(=O)OC)c(O)c(O)cc5c4O)c(C)cc23)nc2ccccn12,91.7%
9,CN(C)CCCn1c2c(c3cc(-c4cccc(S(N)(=O)=O)c4)ccc3c1=O)C(=O)c1ccccc1-2,93.2%
10,O=c1c2cc(F)ccc2sc2c(NCCCNCCO)nc3ccc(Cl)cc3c12,45.4%
11,Cc1nnc(NS(=O)(=O)c2ccc(N=Nc3ccc(N)nc3N)cc2)s1,98.4% and 98.2%
12,Cc1nc(/N=C(\N)NC(=O)Nc2cccc([N+](=O)[O-])c2)sc1C,39.5%
13,Oc1ccc(CN(Cc2ccc(C(F)(F)F)cc2)Cc2ccc(O)c3ncccc23)c2cccnc12,-11% (active)
14,COc1ccc(C(C)=O)cc1S(=O)(=O)Nc1c(N)nc(SC)[nH]c1=O,96.8%
15,COC(=O)c1ccc([N+](=O)[O-])c(C)c1,85.5%
16,Fc1ccc2c(c1)c(-c1nc(-c3c[nH]c4ncccc34)cs1)cn2CCCN1CCCCC1,24.2%
17,CN(C)c1ccc(-c2cc(-c3cccc(NS(C)(=O)=O)c3)nc(N)c2C#N)cc1,2.91% (active)
18,Cn1cc(C(=O)c2nc(-c3c[nH]c4ccccc34)no2)c2ccccc21,58.5%
19,Nc1ncnc2c1ccn2-c1cccc(NC(=O)c2cccc(C(F)(F)F)c2)c1,104%
20,COc1ccc2oc3c(C)c4c(c(C)c3c2c1)C(=O)N(Cc1ccccc1)C4=O,96.2%

row,Structure (SMILES),growth
1,COc1cccc([C@H]2c3[nH]c4ccccc4c3C[C@H]3C(=O)N(CCCCCCC(=O)NO)CC(=O)N23)c1,31%
2,CN1CCN(c2ccc3nc(-c4ccc(OCCCCN5CCN(CCCCN6C(=O)c7cccc8cccc(c78)C6=O)CC5)cc4)[nH]c3c2)CC1,16.6%
3,COc1ccc(CCn2cnn3c(=O)c4ccccc4nc3c2=O)cc1OC,92.4% and 103%
4,CN1CCN(c2ccc(NC(=O)c3nc4ccc5[nH]ncc5c4c4c3CCCC4)cc2C(F)(F)F)CC1,28%
5,O=C(CN1CCN(c2cc3c(cc2F)c(=O)c(C(=O)N/N=C/c2ccccc2O)cn3C2CC2)CC1)N/N=C\c1ccccc1O,1.69% (active)
6,CSc1nnc(-c2cnn3c2NC(c2ccccc2)C3)n1-c1ccc(C(F)(F)F)cc1 (stereo not given),73.6%
7,CCCCNC(=O)Oc1ccc2c(=O)c3sc4c(=O)c5ccccc5c(=O)c4c3c(=O)c2c1,-43.3% (active)
8,CNNc1ncnc2c1cnn2-c1ccc(S(N)(=O)=O)cc1,83.5%
9,CCN(CC)CCNC(=O)c1cn2ncnc(Oc3ccc(NC(=O)Nc4ccc(Cl)c(C(F)(F)F)c4)c(F)c3)c2c1C,-45% (active)
10,CC(O)Cn1cnc2c1c(=O)n(C)c(=O)n2C (stereo not given),97.1%
11,Cc1nc(N2CCOCC2)sc1S(N)(=O)=O,97.4%
12,CS(=O)CC(=N\O)/C(CS(C)=O)=N\O (stereo not given),101%
13,C/C(=N/O)c1ccc(F)cc1,102%
14,C=CCN=c1sc2c(n1NC(=O)c1cc3ccc1CCc1ccc(cc1)CC3)C(=O)c1ccccc1C2=O,-20.1% (active)
15,CC(CN=Cc1ccccc1O)N=Cc1ccccc1O (stereo not given),110% and 83%
16,Cc1ccc(S(=O)(=O)OCCN(CCOS(=O)(=O)c2ccc(C)cc2)c2c[nH]c(=O)[nH]c2=O)cc1,99.2%
17,COc1ccc(-n2nnc(C(=O)NCCc3c[nH]c4ccc(F)cc34)c2C)cc1,86.9%
18,CCOC(=O)C(C#N)=C1CCN(C)CC1,113%
19,CN(C)CCCN1c2ccccc2Sc2ccc(Cl)cc21,107% and 92.5%
20,CCC(C(=O)[C@@H](C)[C@@H](O)[C@H](C)[C@@H]1O[C@@H]([C@@H](CC)C(=O)ONC(=O)c2ccccc2)CC[C@@H]1C)[C@H]1O[C@]2(C=CC(=O)[C@]3(CC[C@@](C)([C@H]4CC[C@](O)(CC)[C@H](C)O4)O3)O2)[C@H](C)C[C@@H]1C (stereo not given in full),-63.9% (active)
